Assay outcomes deposited in PubChem BioAssay by Sanford-Burnham Center for Chemical Genomics.
A selection: hits, their analogues and other compounds. The true share with any hit is near 1.1%.
FAS TE block = inhibitors of human fatty acid synthase thioesterase domain; AID 602261; P49327; recombinant FAS-TE, OMFH fluorogenic substrate, fluorescence endpoint; inhibition, % at 15 µM; 0.67% of 360,000 active;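 active = compounds whose normalised, plate-corrected inhibition of enzyme fluorescence in the single-dose primary screen is 50% or more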;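 note: 0% = DMSO with enzyme and 100% = substrate without enzyme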
GC-B act = GC-B (human) receptor activation. P20594. 0.11% of 370,000 active. HEK293-GC-B cells, CNP EC30, cGMP TR-FRET; 0% at EC30 CNP, 100% saturating CNP. AID 1920062. activation, % at 10 µM;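 active = activation at 10 µM reaching about 35% in either raw or pattern-adjusted values, limit read from the data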
GC-A act = GC-A (human) enzyme activation; 0.14% of 370,000 active; P16066; AID 1671463; HEK293 GC-A cells, cGMP TR-FRET, EC30 ANP; 0% at EC30 ANP, 100% saturating ANP; activation, % at 10 µM; in the data active = activation above about 40%
aDG glyco up = alpha-DG glycosylation activation; 0.22% of 360,000 active; AID 624168; activation, % at 10 µM; Pro5-aDG cells, alpha-DG glycosylation AlphaScreen (IIH6); 0% Pro5, 100% B10-LARGE cell signal;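 active = activation of at least 8% versus controls, or a plate z-score of at least 8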;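 note: Pro5 are CHO cells carrying HIG-tagged alpha-DG that lacks glycosylation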
FAS-TE conf = FAS thioesterase (human) inhibition, confirmation | shares compounds with FAS TE block | recombinant FAS-TE, OMFH fluorogenic substrate, fluorescence | inhibition, % at 15 µM | 45% of 2,300 active | AID 624325;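 active = compounds inhibiting the enzyme by at least 50% at 15 µM in any one of the replicates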;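 note: 0% = enzyme with DMSO only and 100% = wells lacking enzyme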
The depositor's hits bear a star; nt = not tested or not shown.

SMILES | FAS TE block | GC-B act | GC-A act | aDG glyco up | FAS-TE conf
O=S(=O)(Nc1ccc(C(O)(C(F)(F)F)C(F)(F)F)cc1)c1cccs1 | nt | -3 | -1 | nt | nt
COc1ccccc1NC(=O)Cn1cc(C(=O)C2CC2)c2ccccc21 | -2 | 2 | 0 | 0 | nt
COC(=O)c1cc(-c2ccc3ccccc3c2)c(=O)n2c1CCC2 | nt | -5 | 6 | nt | nt
CC(=O)c1cccc(NC(=O)/C(=C\c2cccnc2)NC(=O)c2ccccc2)c1 | -5 | 1 | -3 | 0 | nt
Cc1ccc(Cn2nnc3c2-c2cc(F)ccc2S(=O)(=O)N(C(C)(C)C)C3)cc1 | nt | 0 | 0 | nt | nt
O=C(COc1ccc(F)c(Cl)c1)N[C@H]1CCCN(CC2CC2)C1 | nt | -7 | -4 | nt | nt
CC(C)(C)OC(=O)NCCCC[C@H](NC(=O)c1nc[nH]c1C(=O)NCC(=O)OCc1ccccc1)C(=O)OC(C)(C)C | 90* | 4 | -1 | 0 | 96*
O=C(COC(=O)c1cc([N+](=O)[O-])ccc1N1CCOCC1)Nc1cc(F)ccc1F | 85* | 5 | 8 | 0 | 51*
COc1cccc(C(=O)N[C@@H](Cc2cccnc2)C(=O)N2CCC[C@H]2C(=O)NCc2ccccc2)c1 | nt | 1 | 0 | nt | nt
COC(=O)[C@@]1(Cc2ccc(OC)cc2)[C@H]2c3cc(C(=O)N4CCCC4)n(Cc4ccsc4Br)c3C[C@H]2CN1C(=O)c1ccccc1 | 51* | -5 | -3 | 0 | 23
CN1CCN(c2ccc([N+](=O)[O-])cc2/C=N/NC(=O)c2ccc(F)cc2)CC1 | 52* | 3 | 2 | 0 | 51*
Cc1ccc(S(=O)(=O)N2C[C@H]3C(=O)C[C@@H]4C(=O)N(c5ccccc5)C(=O)[C@@H]4[C@@H]3C[C@@H]2c2ccccc2)cc1 | 75* | -3 | -1 | 0 | 39
COc1ccc(OC)c(COC(=O)c2cc([N+](=O)[O-])ccc2N2CCOCC2)c1 | 54* | -2 | 1 | 0 | 51*
Cc1cccc(N2CCN(C(=O)COc3ccc4ccc(=O)oc4c3)CC2)c1C | 70* | 4 | -1 | 0 | 83*
O=C(CCc1ccccc1)Nc1cccc([N+](=O)[O-])c1 | 26 | -2 | 2 | 0 | nt
CCCCCCCC1c2c(c(C)c(C)oc2=O)Oc2c(C)c(C)oc(=O)c21 | 37 | -3 | -6 | 0 | nt
COc1ccc([C@@H]2C[C@H]3[C@@H](CN2S(=O)(=O)c2ccccc2)C(=O)C[C@@H](c2ccc(OC)cc2)N3S(=O)(=O)c2ccccc2)cc1 | 76* | 0 | 4 | 0 | 30
CC(C)Cn1c2c(c(O)c(C(=O)Nn3c(Cc4ccccc4)nc4ccccc4c3=O)c1=O)CCCC2 | 54* | 2 | -2 | 1 | 9
COc1cc(C(=O)NC2CCCCN(Cc3cccc(C(F)(F)F)c3)C2=O)cc(OC)c1OC (stereo not drawn) | nt | 1 | 0 | nt | nt
CCOC(=O)Cn1nnc(-c2ccccc2)n1 | -1 | -2 | -1 | 0 | nt
COC(CNC(=O)[C@H](Cc1ccccc1)NC1(C(=O)NC2CCCCC2)CCC1)OC | nt | -2 | -4 | nt | nt
Cn1c(-c2cccc([N+](=O)[O-])c2)cnc1NCc1cccc([N+](=O)[O-])c1 | 55* | 9 | 2 | 2 | 28
Cc1c(C(=O)Nc2cccc(Cl)c2)oc2ccc(S(=O)(=O)N3CCC4(CC3)OCCO4)cc12 | 66* | -2 | -2 | 0 | 1
O=C1C=C(c2ccc(F)cc2OCc2ccccc2)C[C@@H](c2ccc(Cl)cc2)C1 | 24 | 16 | 8 | 1 | nt
CC1CCN(c2nc(Cl)nc(Nc3ccc([N+](=O)[O-])cc3)n2)CC1 | 54* | 0 | 67* | -1 | 21
SMILES | FAS TE block | GC-B act | GC-A act | aDG glyco up | FAS-TE conf
O=C(COC(=O)c1cc([N+](=O)[O-])ccc1N1CCOCC1)Nc1ncc(Cl)cc1Cl | 54* | 2 | -3 | 0 | 71*
COc1ccc(Nc2cc(C(=O)N3CCc4ccccc4C3)c3ccccc3n2)c(OC)c1 | 61* | -1 | -5 | 0 | 28
Cc1ccc(S(=O)(=O)c2c(N)n(CCN3CCOCC3)c3nc4ccccc4nc23)cc1C | 2 | -5 | 2 | 0 | nt
COc1ccc(C(=O)N/C(=C\c2cn(S(=O)(=O)N(C)C)c3ccccc23)C(=O)NCCCN2CCOCC2)cc1 | 57* | -1 | -1 | 0 | 74*
CC1CCc2c(sc3nc(CN4CCN(S(=O)(=O)c5ccccc5[N+](=O)[O-])CC4)[nH]c(=O)c23)C1 (stereo not drawn) | 91* | -7 | -4 | 0 | 50*
CC(=O)C1=C(C)N(CC(C)C)C(=S)NC1c1ccc(Br)cc1 (stereo not drawn) | nt | -14 | -15 | nt | nt
O=C1c2cccc3c(N4CCOCC4)c([N+](=O)[O-])cc(c23)C(=O)N1c1cccc2ccccc12 | 77* | 4 | -1 | -1 | 25
O=C(NNc1ccc([N+](=O)[O-])cc1[N+](=O)[O-])C1C2CCCCC21 (stereo not drawn) | 62* | 8 | 0 | 0 | 23
CCCCNC(=O)C[C@@H]1C(=O)N2CCCC3=C2[C@@]1(C(=O)OCC)CCC3 | nt | 3 | 0 | nt | nt
CC1(c2ccccc2)CC(C)(C)N2C(=O)/C(=C3\SC(=S)NC3=O)c3cccc1c32 (stereo not drawn) | 78* | 2 | -9 | 0 | 10
CCCCNC(=S)Nc1cc([N+](=O)[O-])ccc1C | 51* | 0 | 4 | 0 | 37*
Cc1cc(C)c(S(=O)(=O)/N=C2\C=C(Nc3ccc(C(=O)O)cc3)C(=O)c3ccccc32)c(C)c1 | 8 | -6 | -9 | 1 | nt
Cc1ccc(/C=C(\C#N)c2nn(-c3ccccc3)c(N)c2C#N)cc1 | 18 | -5 | -3 | 0 | nt
COc1ccc(S[C@]2(C(=O)N3CCCC3)CC(=O)N(C(=O)C3CC3)[C@@H]2c2ccc(OC)cc2)cc1 | nt | -3 | -3 | nt | nt
